Source: PubChem BioAssay (NCATS)
Records with an inconclusive call do not appear. A call without a number means that no potency is given here. Active and inactive are the calls of the source. Calls follow the shape of the dose curve; as a rule, active = well fitted cell-killing curve with a large enough effect; inconclusive = small, poorly fitted or top-dose-only effect, or effect the other way; inactive = no such curve, though single readings can be large or run the other way.

Experiment: Quantitative High-Throughput drug screen in 47 multiple myeloma cell lines against the NCATS MIPE library collection: KMS27_JCRB cell viability assay (AID 1918970); also: nearly all actives have a fitted effect of over 30% in size
Conditions: KMS27 myeloma cells, CellTiter-Glo ATP viability, 48 h; series mostly up to 45.8 µM
From the text: PI: Beverly A. Mock Ph.D.
Laboratory of Cancer Biology and Genetics,
Center for Cancer Research, National Cancer Institute,
National Institute of Health, Bethesda, Maryland
Drug resistance and disease progression are common in multiple myeloma (MM) patients, underscoring the need for new therapeutic combinations. […] We hypothesized that effective combinations would reduce MYC expression and enhance p16 activity. […] These preclinical data identify potentially useful drug combinations for evaluation in drug-resistant MM and reveal potential mechanisms of combined drug sensitivity.
Described herein is the primary MIPE qHTS used to cherrypick compounds. Validated compounds were then further tested for potential synergistic activiy.
[1] Peat TJ, Gaikwad SM, Dubois W, Gyabaah-Kessie N, Zhang S, Gorjifard S, Phyo Z, Andres M, Hughitt VK, Simpson RM, Miller MA, Girvin AT, Taylor A, Williams D, D'Antonio N, Zhang Y, Rajagopalan A, Flietner E, Wilson K, Zhang X, Shinn P, Klumpp-Thomas C, McKnight C, Itkin Z, Chen L, Kazandijian D, Zhang J, Michalowski AM, Simmons JK, Keats J, Thomas CJ, Mock BA. Drug combinations identified by high-throughput screening promote cell cycle transition and upregulate Smad pathways in myeloma. […] Epub 2023 Jun 24. PMID: 37356470; PMCID: PMC10408729.
SEQUENCE No. (e.g., 1, 2, 3, etc.); […] (e.g., Cells, Incubation, Reagent, etc.); VALUE and DESCRIPTION.
1; Cells; 5 uL; white, solid bottom 1536-well Greiner assay plate.
2; Compounds; 23 nL; Kalypsis pin tool (Wako USA) equipped with a 1536-well pin head to transfer to the assay plates.
3; Incubation; 48 hours; 37C incubation.
4; Reagent;5uL; CellTiter Glo (Promega).
5; Detector; 425V; Luminescence; Viewlux PerkinElmer.
NOTES (numbers refer to Sequence numbers above)
1. The cell-based screening methods employed in this study were like those previously published. Briefly, the corresponding myeloma cell lines were screened in 1,536-well plates with 500 cells, 5-uL per well for inhibition of cell viability (assessed by measuring ATP levels with CellTiterGlo).
2. NCATS MIPE 4.0 library of approved and investigational drugs were added using the Kalypsis pin tool. Wells treated with DMSO only for 100% viability and media only wells for 0% viability were used as controls.
3. The assay plates were covered and incubated for 48 hours in a 37C, 5% CO2 incubator with controlled humidity.
4. After 48 hours, CellTilter-GloTM luminescent substrate mix (Promega) reagent was added to the assay plate and plates we incubated for 5 min at room temperature.
5. Signal was measured as median relative luminescence units on a ViewLux (PerkinElmer) multiplate reader.
[1] Heske CM, Davis MI, Baumgart JT, Wilson K, Gormally MV, Chen L, Zhang X, Ceribelli M, Duveau DY, Guha R, Ferrer M, Arnaldez FI, Ji J, Tran HL, Zhang Y, Mendoza A, Helman LJ, Thomas CJ. Matrix Screen Identifies Synergistic Combination of PARP Inhibitors and Nicotinamide Phosphoribosyltransferase (NAMPT) Inhibitors in Ewing Sarcoma. Clin Cancer Res. 2017 Dec 1;23(23):7301-7311. doi: 10.1158/1078-0432.CCR-17-1121. Epub 2017 Sep 12. PMID: 28899971; PMCID: PMC6636827.
Potency is read from the fitted curve at half-maximal effect.

Structure (SMILES) | Potency
CCc1c(C(=O)C(N)=O)c2c(OCC(=O)O)cccc2n1Cc1ccccc1 | inactive
Oc1ccc2c3c1O[C@H]1c4[nH]c5c(c4C[C@@]4(O)[C@@H](C2)N(CC2CC2)CC[C@]314)C[C@@]1(O)[C@H]2Cc3ccc(O)c4c3[C@@]1(CCN2CC1CC1)[C@H]5O4 | inactive
NC1=NC(=O)N2CC12 (stereo not given) | 7.43 µM (active)
c1ccc(CCCN2CCN(CCOC(c3ccccc3)c3ccccc3)CC2)cc1 | inactive
CC(N[C@H]1C[C@H]1c1ccccc1)c1ccc2c(c1)OCCO2 (stereo not given in full) | inactive
CN1[C@H]2CC(O)C[C@H]1[C@H]1O[C@H]12 (stereo not given in full) | inactive
CC=C(C)C(=O)N[C@@H](c1ccccc1)[C@@H](O)C(=O)O[C@H]1C[C@@]2(O)[C@@H](OC(=O)c3ccccc3)[C@@H]3[C@]4(OC(C)=O)CO[C@@H]4C[C@H](O)[C@@]3(C)C(=O)[C@H](OC(C)=O)C(=C1C)C2(C)C | 0.0012 µM (active)
C[C@@H]1O[C@@H](O[C@@H]2C=C3CC[C@@H]4[C@@H](CC[C@]5(C)[C@H](c6ccc(=O)oc6)CC[C@@]45O)[C@@]3(C)CC2)[C@H](O)[C@H](O)[C@H]1O | 0.0083 µM (active)
CC(=O)OCC1=C(C(=O)O)N2C(=O)[C@@H](N)[C@@H]2SC1 | 7.43 µM (active)
COC[C@H]1OC(=O)c2coc3c2[C@@]1(C)C1=C(C3=O)[C@@H]2CC[C@H](O)[C@@]2(C)C[C@@H]1OC(C)=O | 4.69 µM (active)
C[C@@H]1CC[C@H]2[C@@H](C)C(=O)O[C@@H]3O[C@@]4(C)CC[C@H]1[C@]32OO4 | inactive
COc1ccc2c(c[n+](C)c3c4cc5c(cc4ccc23)OCO5)c1OC | 6.62 µM (active)
O=[N+]([O-])c1ncc[nH]1 | inactive
c1cc2c(cc1[C@H]1OC[C@H]3[C@H]1CO[C@H]3c1ccc3c(c1)OCO3)OCO2 | inactive
Cc1c(N)nc([C@H](CC(N)=O)NC[C@@H](N)C(N)=O)nc1C(=O)N[C@H](C(=O)N[C@@H](C)[C@H](O)[C@@H](C)C(=O)N[C@@H](C(=O)NCCc1nc(-c2nc(C(=O)NCCC[S+](C)C)cs2)cs1)[C@@H](C)O)C(O[C@H]1O[C@H](CO)[C@H](O)[C@@H](O)[C@@H]1O[C@H]1O[C@H](CO)[C@@H](O)[C@H](OC(N)=O)[C@H]1O)c1cnc[nH]1 (stereo not given in full) | 0.296 µM (active)
COc1ccc2c(c1)CN(C)CC2c1ccc(Cl)c(Cl)c1 (stereo not given) | 16.6 µM (active)
Cc1c(C(=O)Nc2cccc(C(F)(F)F)c2)cc(-c2ccccc2)n1CCCN1CCOCC1 | 18.7 µM (active)
CC(C)(O)C=CC(=O)[C@](C)(O)[C@H]1[C@H](O)C[C@]2(C)[C@@H]3CC=C4[C@@H](C=C(O)C(=O)C4(C)C)[C@]3(C)C(=O)C[C@@]12C | 0.0209 µM (active)
CC(=CCCC1=CCC(C2=CC(=O)OC2O)OC1O)CCC1=C(C)CCCC1(C)C (stereo not given) | inactive
CC1(N2CCC(n3c([C@@H]4CCCNC4)nc4ccccc43)CC2)CCCCCCC1 | 14.8 µM (active)

Structure (SMILES) | Potency
NC1CC1c1ccccc1 (stereo not given) | inactive
O=C(Oc1ccc([N+](=O)[O-])cc1)N1CCN(Cc2cccc(Oc3ccccc3)c2)CC1 | inactive
CCNC(=O)C[C@@H]1N=C(c2ccc(Cl)cc2)c2cc(OC)ccc2-n2c(C)nnc21 | 0.469 µM (active)
O=C(N[C@@H](COc1ccc2[nH]c(=O)[nH]c2c1)c1ccccc1)c1cccn(Cc2ccc(F)c(F)c2)c1=O | 20.9 µM (active)
CCCN1CCO[C@@H]2c3cc(O)ccc3OC[C@@H]21 | inactive
CN[C@@H]1Cc2cccc3[nH]c(=O)n(c23)C1 | inactive
N#C[C@H](O[C@@H]1O[C@H](CO[C@@H]2O[C@H](CO)[C@H](O)[C@H](O)[C@H]2O)[C@H](O)[C@H](O)[C@H]1O)c1ccccc1 | 6.62 µM (active)
COc1cc([C@@H]2c3cc4c(cc3[C@@H](O)C3COC(=O)C32)OCO4)cc(OC)c1O (stereo not given in full) | 0.0148 µM (active)
C1=C2CCCN[C@H]2[C@@H]2C[C@H]1[C@@H]1CCCCN1C2 | inactive
Cc1[nH]nc2ccc(-c3cncc(OC[C@@H](N)Cc4c[nH]c5ccccc45)c3)cc12 | inactive
Cc1nc(-c2ccc(-c3ccc(C(=O)N4CCc5cc6c(cc54)C4(CCN(C)CC4)CO6)cc3)c(C)c2)no1 | inactive
COc1ccc(CC2NCCc3cc(OC)c(OC)cc32)cc1OC (stereo not given) | inactive
CC1=C(O)C(=O)C=C2C1=CC=C1[C@@]2(C)CC[C@@]2(C)[C@@H]3C[C@](C)(C(=O)O)CC[C@]3(C)CC[C@]12C | 1.87 µM (active)
C[C@H]1CCCC=CC2C[C@H](O)C[C@@H]2[C@H](O)C=CC(=O)O1 (stereo not given in full) | 0.001 µM (active)
COCC1(CO)C(=O)C2CCN1CC2 (stereo not given) | 4.18 µM (active)
CC(C)(O)C(=O)Nc1ccc([N+](=O)[O-])c(C(F)(F)F)c1 | 14.8 µM (active)
C[C@]12CCC(=O)C(O)=C1CC[C@@H]1[C@H]3CCC(=O)[C@@]3(C)CC[C@@H]12 | inactive
CCCCCC[C@H]1C(=O)O[C@H](C)[C@H](NC(=O)c2cccc(NC=O)c2O)C(=O)O[C@@H](C)[C@@H]1OC(=O)CC(C)C | 0.235 µM (active)
COc1ccc2c(c1)[C@]13CCCCC1C(C2)N(C)CC3 (stereo not given in full) | inactive
O=C1CCC[C@@H]2[C@H]3CCCN4CCC[C@@H](CN12)[C@@H]34 | inactive
